The nature of experiment [1]: CCTE_Shafer_MEA_acute_spike_number: CCTE's Neural Acute Assay for Total Number of Spikes, Shafer Lab (AID 2284008).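 As to AC50: curve fitted for decrease in spike count so AC50 reflects inhibitors.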 Summed up:
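Total spike count from 40 min recordings before and during compound exposure (0.03-40 uM), given as per-well percent change. Cortical cultures from rat, DIV 13 or 15, 37 C; adaptive detection threshold 8x rms noise.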

Experiment [2] in a line: CCTE_Shafer_MEA_acute_firing_rate_mean: CCTE's Neural Acute Assay for Mean Firing Rate, Shafer Lab (AID 2284009).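 Also: analyzed for loss of signal so actives lower firing rate relative to DMSO.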 Summed up: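 Rat cortical neuron cultures matured to DIV 13 or 15, equilibrated 20 min at 37 C, then recorded 40 min for baseline. Compound (0.03-40 uM) added and a further 40 min recorded; percent change in mean firing rate calculated per well.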
Experiment [3] can be described thus: CCTE_Harrill_HTTr_Viability_MCF7: CCTE's 6-hour Cell Viability Assessment for the High-Throughput Transcriptomics (HTTr) Platform, in MCF-7 cells cultured in DMEM + 10% fetal bovine serum, Harrill Lab (AID 2284010). In outline: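 Propidium iodide exclusion, imaged by high-content analysis, gauged viability after a six-hour exposure across eight concentrations. Cells were MCF-7 grown in DMEM with 10% fetal bovine serum; fits run in both directions against DMSO.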

Experiment [4] is described as follows: CCTE_Harrill_HTTr_Apoptosis_MCF7: CCTE's 6-hour Apoptosis Assessment for the High-Throughput Transcriptomics (HTTr) Platform, in MCF-7 cells cultured in DMEM + 10% fetal bovine serum, Harrill Lab (AID 2284011). Summed up:
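High-content imaging of CellEvent Caspase 3/7 Green signal follows a six-hour exposure, with eight concentrations per chemical. MCF-7 cells grown in DMEM plus 10% fetal bovine serum; activity fitted in both directions against DMSO.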

Experiment [5] in a line: CCTE_Harrill_HTTr_CellCount_MCF7: CCTE's Cell Proliferation Assessment for the High-Throughput Transcriptomics (HTTr) Platform, Harrill Lab (AID 2284012; active = hit-call score of the fitted dose curve at least 0.9, where 1 is the maximum;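 also: cells exposed to compound for six hours; intended direction is loss of nuclei count meaning fewer cells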). Summed up:
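Cell count from high-content imaging of Hoechst-labeled nuclei serves as viability/growth readout. Chemicals were applied to MCF-7 cells in eight concentrations for six hours, with fitting in both directions relative to DMSO.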

Experiment [6] in a line: CCTE_Shafer_MEA_acute_burst_number: CCTE's Neural Acute Assay for Single-Electrode Bursts, Shafer Lab (AID 2284013). Summed up: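 Percent change in single-electrode burst number per well, from 40-min recordings taken before and after adding compound (0.03-40 uM) to primary rat cortical neurons on MEA plates at DIV 13 or 15, 37 C.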
The nature of experiment [7]: CCTE_Shafer_MEA_acute_burst_duration_mean: CCTE's Neural Acute Assay for Mean Burst Duration, Shafer Lab (AID 2284014).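 Also: hits are decreases in mean burst duration relative to DMSO controls.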 Summed up:
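Rat cortical cultures, DIV 13/15; 40 min baseline, then 40 min with compound (0.03-40 uM), 37 C. Spikes: 300-5000 Hz band-pass, 8x rms threshold. Read-out: % change in mean single-electrode burst duration, DMSO-referenced, loss direction.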

Experiment [8] in a line: CCTE_Shafer_MEA_acute_per_burst_spike_number_mean: CCTE's Neural Acute Assay for Average Number of Spikes Per Burst, Shafer Lab (AID 2284015).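 Also: hits are decreases in mean spikes per burst versus baseline.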 Summed up:
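Primary rat cortical neurons on 48-well MEA plates, treated on DIV 13 or 15 at 0.03-40 uM. Spontaneous activity recorded 40 min before and 40 min after compound at 37 C; percent change in mean spikes per single-electrode burst per well, fitted in the loss direction versus DMSO.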

Experiment [9] is described as follows: CCTE_Simmons_MITO_inhib_resp_rate: CCTE's HepG2 Seahorse XF Respirometric Screening Assay at Inhibited Respiratory State [full ETC block], Simmons Lab (AID 2284006). As to conditions: actives raise or lower the signal. Summed up: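 This endpoint is the respiration rate remaining after rotenone/antimycin A block, in HepG2 cells on a Seahorse XF96. Chemicals spanned 125 nM–100 uM final, in three biological replicates. OCR was read every 6 minutes for 72 minutes and compared with DMSO vehicle.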

The nature of experiment [10]: CCTE_Simmons_MITO_viability: CellTiter-Glo Viability Assessment for CCTE's HepG2 Seahorse XF Respirometric Screening Assay [post-hoc], Simmons Lab (AID 2284007; active = hit-call score of the fitted dose curve at least 0.9, where 1 is the maximum;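 as to AC50: cells exposed to chemical for 90 min before the ATP read; actives lower ATP signal relative to DMSO baseline meaning reduced viability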). In outline: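 Luciferase-coupled ATP read-out after the Seahorse run: HepG2 cells treated 90 minutes with test chemical, 7-point series of 125 nM–100 uM final, in triplicate biological runs. Vehicle DMSO; dichlone as positive control over 8 concentrations.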
In general terms: ATP-based viability assays read luminescence as a measure of living cells.

Several values for one entry are separate records, joined by “and”; a condition that tells them apart may be missing. Equal values may be shown once. Results filed as inconclusive are left out. More than one record can exist for a structure, and the calls need not agree. Activity calls are given as the source filed them. The calls were made as follows, unless noted: active = hit-call score of the fitted dose curve at least 0.9, where 1 is the maximum; inactive = score below 0.9.

In general, AC50 refers to the midpoint of the concentration-response curve, whichever way the signal moves. Regarding `ClC1C(Cl)C(Cl)C(Cl)C(Cl)C1Cl` (centres undefined), the AC50 in experiment [1] was 20 µM (active); in experiment [2] it was 20 µM (active); in [7], 20 µM (active); in experiment [8], 1.62 µM (active). Moreover, the outcome in [3], in experiment [4], in [5] and in experiment [6] was inactive.
Turning to `C#CCN1C(=O)COc2cc(F)c(N3C(=O)C4=C(CCCC4)C3=O)cc21`, the result in experiment [9], in [10], in experiment [3] and in experiment [4] was inactive.
As for `O=C(O)CCCOc1ccc(Cl)cc1Cl`, the compound was called inactive in experiment [9], in [1], in [2], in experiment [3], in [4] and in experiment [6]. Besides, the compound was classed as inactive in experiment [7] and in experiment [8].
`CCOC1Oc2ccc(OS(C)(=O)=O)cc2C1(C)C` (centres undefined): the AC50 in experiment [9] was 33.9 µM (active). For the same compound, the compound was classed as inactive in experiment [10], in experiment [3] and in [4].
In the case of `CCC(C)(C)C(=O)OC1=C(c2ccc(Cl)cc2Cl)C(=O)OC12CCCCC2`, the result in [1], in experiment [2], in experiment [3], in experiment [4], in experiment [5] and in experiment [6] was inactive. For the same compound, the call in experiment [7] and in experiment [8] was inactive. The AC50 was 25.9 µM (active) in experiment [7] and 20 µM (active) in experiment [8].
As for `CC1(C)C(C=C(Cl)Cl)C1C(=O)OC(C#N)c1ccc(F)c(Oc2ccccc2)c1` (centres undefined), the AC50 was 407 nM (active) and 4.51 µM (active) in [1]; 450 nM (active) and 4.51 µM (active) in experiment [2]; 0.173 µM (active) in [6]; 1.66 µM (active) in experiment [7]; 0.574 µM (active) in experiment [8]. In addition, the result in [3], in experiment [4], in experiment [5], in [6], in experiment [7] and in [8] was inactive.
Turning to `CC(C)N(C(=O)COc1nnc(C(F)(F)F)s1)c1ccc(F)cc1`, the AC50 in [1] is 5.77 µM (active) and 2.11 µM (active); in experiment [2] it was 5.77 µM (active); in [8], 1.36 µM (active). Also, the result in [2], in [3], in experiment [4], in experiment [6], in [7] and in experiment [8] was inactive.
For the compound `CC1(c2ccc(Oc3ccccc3)cc2)OC(=O)N(Nc2ccccc2)C1=O` (centres undefined), the result in experiment [9], in experiment [10], in [3] and in experiment [4] was inactive.
For `CCCN(CCOc1c(Cl)cc(Cl)cc1Cl)C(=O)n1ccnc1`, the outcome in experiment [9], in [3], in experiment [4] and in experiment [5] was inactive. The AC50 was 13.6 µM (active) in [10]; 1.26 µM (active) in experiment [1]; 1.24 µM (active) in [2]; 1.56 µM (active) in [6]; 29.5 µM (active) in experiment [7]; 33.1 µM (active) in experiment [8].
With `CNC(=O)CSP(=S)(OC)OC`, the compound was called inactive in experiment [1], in [2], in experiment [3], in [4], in experiment [5] and in experiment [6]. The compound was called inactive in [7] and in experiment [8].
In the case of `CC[C@H](C)[C@H]1O[C@]2(C=C[C@@H]1C)C[C@@H]1C[C@@H](C/C=C(\C)[C@@H](O[C@H]3C[C@H](OC)[C@@H](O[C@H]4C[C@H](OC)[C@@H](O)[C@H](C)O4)[C@H](C)O3)[C@@H](C)/C=C/C=C3\CO[C@@H]4[C@H](O)C(C)=C[C@@H](C(=O)O1)[C@]34O)O2` (tested in a mixture with another compound), the result in experiment [9], in experiment [3], in [4] and in experiment [5] was inactive. Moreover, the AC50 in experiment [1] was 0.0048 µM (active); in experiment [2], 0.00477 µM (active); in experiment [6], 0.00721 µM (active); in experiment [7], 0.0208 µM (active); in [8] it was 0.00576 µM (active).
As for `CC(C)(C)C(O)/C(=C\c1ccc(Cl)cc1Cl)n1cncn1` (centres undefined), the call in experiment [9], in [10], in [3], in experiment [4] and in [5] was inactive.
Turning to `CCC(C)Nc1c([N+](=O)[O-])cc(C(C)(C)C)cc1[N+](=O)[O-]` (centres undefined), the result in experiment [9], in experiment [10], in experiment [1], in experiment [2], in experiment [3] and in experiment [4] was inactive. Besides, the result in experiment [6], in experiment [7] and in experiment [8] was inactive.
Consider `CCOCN(C(=O)CCl)c1c(C)cccc1CC`, for which the compound was called inactive in experiment [9], in experiment [10], in experiment [3], in [4] and in [5].
Take `O=C(O)COc1ccc(Cl)cc1Cl`: the compound was classed as inactive in [9], in [3], in experiment [4] and in experiment [5].
Regarding `Oc1cc(Cl)ccc1Oc1ccc(Cl)cc1Cl`, the result in experiment [9], in experiment [10], in [3], in [4], in experiment [5] and in [7] was inactive. The outcome in experiment [8] was inactive. Besides, the values for the AC50 in experiment [1], in [2] and in [6] were 1.89 µM (active), 1.89 µM (active) and 1.29 µM (active), respectively.
As to `COP(=S)(OC)Oc1ccc([N+](=O)[O-])cc1`, the call in experiment [9], in experiment [10], in experiment [3], in experiment [4] and in [5] was inactive.
On to `CCC(C)(NC(=O)c1cc(Cl)c(C)c(Cl)c1)C(=O)CCl` (centres undefined), for which the compound was called inactive in experiment [9], in [3], in experiment [4] and in [5].
As to `O=S(=O)(O)C(F)(F)C(F)(F)C(F)(F)C(F)(F)C(F)(F)C(F)(F)C(F)(F)C(F)(F)F`, the compound was classed as inactive in experiment [1], in experiment [2], in experiment [3], in experiment [4], in [5] and in experiment [6]. For the same compound, the compound was classed as inactive in [7] and in experiment [8].
As for `N#Cc1c(Cl)c(Cl)c(Cl)c(C#N)c1Cl`, the call in [9], in experiment [1], in experiment [2], in experiment [3], in experiment [4] and in experiment [5] was inactive. The compound was classed as inactive in experiment [6], in [7] and in experiment [8]. For the same compound, the AC50 in experiment [10] was 20 µM (active).
In the case of `Oc1ccc(Cl)cc1Cc1ccccc1`, the result in experiment [9], in experiment [10], in [3], in experiment [4], in [5] and in experiment [7] was inactive. For the same compound, in experiment [8], the outcome was inactive. The AC50 in experiment [1] was 1.07 µM (active); in experiment [2], 1.08 µM (active); in experiment [6] it was 0.814 µM (active).
On to `O=S1OCC2C(CO1)C1(Cl)C(Cl)=C(Cl)C2(Cl)C1(Cl)Cl` (centres undefined), for which the result in [1], in experiment [2], in experiment [3], in experiment [4], in [5] and in experiment [6] was inactive. Moreover, in [7], the result was inactive. Besides, the AC50 in experiment [7] is 0.269 µM (active); in experiment [8], 223 nM (active) and 58.3 nM (active).

(Values after PubChem BioAssay (EPA / NIEHS).)
